Assay [1] is described as follows: antimalarial activity against Dd2 strain (AID 2302;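 active = growth inhibition above 50% at the single 2 µM test dose, taken to imply half-maximal potency below 2 µM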;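 also: 0% = DMSO untreated growth and 100% = chloroquine plus artemisinin killed control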). The conditions noted are these: P. falciparum Dd2 in RBCs, LDH growth readout, 72 h; at 2 µM; hits give high values.
A short description of assay [2]: HepG2 cytotoxicity, primary screen, cytotoxicity control for P. falciparum antimalarial project, cell-based, ATP luminescence (AID 2303;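 active = inhibition above 50%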;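 also: 0% = DMSO wells and 100% = digitonin-killed cells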). The conditions noted are these: HepG2 viability, 24-48 h, at 10 µM, hits give high values.
Assay [3] deals with L-lactate dehydrogenase (Plasmodium falciparum (isolate CDC / Honduras)) (UniProt Q27743). Description: PfLDH activity inhibition – cell lysate, 3D7 strain, counter-screen for P. falciparum growth inhibition project (AID 2304).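 Also: 0% = vehicle and 100% = reference inhibitor.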 Conditions: P. falciparum 3D7 crude extract, LDH APAD/NBT absorbance; at 2 µM; hits give high values. On the technique in general: The purpose of a counterscreen is to sort out artefacts and off-target activity.

A short description of assay [4]: inhibition of 3D7 malaria parasite growth – strain 3D7 (AID 2306).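 Also: 0% = DMSO wells and 100% = chloroquine plus artemisinin control wells.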 Conditions: P. falciparum 3D7 erythrocytic growth, LDH absorbance, 72 h; at 2 µM; hits give high values.
The target of assay [5] is Calcium-dependent protein kinase 1 (Plasmodium falciparum (isolate 3D7)) (UniProt P62344). The assay is described as follows: PfCDPK1 kinase inhibitors, biochemical, TCAMS library (AID 1159585; cut-off not given, nearly all actives have IC50 up to about 0.98 µM;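 also: inhibitors leave more ATP so luminescence rises with inhibition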). Conditions: recombinant PfCDPK1, Kinase-Glo ATP depletion luminescence.
The target in assay [6] is Plasmodium falciparum protein kinase 6 (PK6, PF3D7_1337100) (UniProt Q8IDW1). The assay is described as follows: PfPK6 kinase inhibitors, biochemical, TCAMS library (AID 1159586). The conditions noted are these: recombinant PfPK6, Kinase-Glo ATP depletion luminescence.
For assay [7], the target named is Protein kinase 7 (PK7), Plasmodium falciparum 3D7 (PF3D7_0213400) (UniProt Q7YTF7). Description: inhibition of Plasmodium PK7 catalytic activity – biochemical, TCAMS antimalarial set, Kinase-Glo luminescence (AID 1159587). Conditions: recombinant PfPK7, Kinase-Glo ATP depletion luminescence. For orientation: Kinase-Glo measures the ATP left after a reaction by luminescence.

In assay [8] the target is Calcium-dependent protein kinase 4 (Plasmodium falciparum (isolate 3D7)) (UniProt Q8IBS5). Description: PfCDPK4 kinase inhibitors, biochemical, TCAMS library (AID 1159588; cut-off not given, nearly all actives have IC50 up to about 0.91 µM). The conditions noted are these: recombinant PfCDPK4, Kinase-Glo ATP depletion luminescence.

A number with no mark means an inactive call. For some assays here: Potency and affinity values are given separately. The source made the active and inactive calls. Unless noted, no rule for the calls is given here.

Growth inhibition, inhibition and outcome data for 19 compounds are collected here from PubChem BioAssay.

Broadly, the inhibition is the drop in the measured response relative to a control, in per cent.

Sequence of Plasmodium falciparum protein kinase 6 (PK6, PF3D7_1337100) (Q8IDW1 1-305): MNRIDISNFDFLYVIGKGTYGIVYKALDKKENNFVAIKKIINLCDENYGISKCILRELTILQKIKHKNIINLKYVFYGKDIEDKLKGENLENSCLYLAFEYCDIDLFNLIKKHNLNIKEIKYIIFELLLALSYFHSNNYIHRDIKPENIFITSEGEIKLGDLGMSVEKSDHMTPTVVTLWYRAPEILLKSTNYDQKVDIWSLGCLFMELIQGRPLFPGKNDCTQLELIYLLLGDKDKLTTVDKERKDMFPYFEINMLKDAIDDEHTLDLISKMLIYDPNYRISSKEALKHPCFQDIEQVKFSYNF
Sequence of Calcium-dependent protein kinase 1 (Plasmodium falciparum (isolate 3D7)) (P62344 whole entry, looked up): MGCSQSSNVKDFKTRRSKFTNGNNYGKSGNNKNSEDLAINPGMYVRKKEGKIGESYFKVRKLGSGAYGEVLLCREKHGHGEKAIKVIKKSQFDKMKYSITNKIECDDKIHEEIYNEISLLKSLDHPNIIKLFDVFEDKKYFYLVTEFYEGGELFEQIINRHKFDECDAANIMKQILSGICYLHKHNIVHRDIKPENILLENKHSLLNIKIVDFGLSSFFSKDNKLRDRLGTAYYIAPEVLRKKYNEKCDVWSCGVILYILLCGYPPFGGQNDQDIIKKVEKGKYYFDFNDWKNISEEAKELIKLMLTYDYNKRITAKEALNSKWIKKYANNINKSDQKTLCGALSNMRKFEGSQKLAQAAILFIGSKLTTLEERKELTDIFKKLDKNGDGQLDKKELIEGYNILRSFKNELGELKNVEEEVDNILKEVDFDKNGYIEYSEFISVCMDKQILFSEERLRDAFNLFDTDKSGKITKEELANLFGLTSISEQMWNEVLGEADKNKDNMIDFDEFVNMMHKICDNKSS
Sequence of Calcium-dependent protein kinase 4 (Plasmodium falciparum (isolate 3D7)) (Q8IBS5 whole entry, looked up): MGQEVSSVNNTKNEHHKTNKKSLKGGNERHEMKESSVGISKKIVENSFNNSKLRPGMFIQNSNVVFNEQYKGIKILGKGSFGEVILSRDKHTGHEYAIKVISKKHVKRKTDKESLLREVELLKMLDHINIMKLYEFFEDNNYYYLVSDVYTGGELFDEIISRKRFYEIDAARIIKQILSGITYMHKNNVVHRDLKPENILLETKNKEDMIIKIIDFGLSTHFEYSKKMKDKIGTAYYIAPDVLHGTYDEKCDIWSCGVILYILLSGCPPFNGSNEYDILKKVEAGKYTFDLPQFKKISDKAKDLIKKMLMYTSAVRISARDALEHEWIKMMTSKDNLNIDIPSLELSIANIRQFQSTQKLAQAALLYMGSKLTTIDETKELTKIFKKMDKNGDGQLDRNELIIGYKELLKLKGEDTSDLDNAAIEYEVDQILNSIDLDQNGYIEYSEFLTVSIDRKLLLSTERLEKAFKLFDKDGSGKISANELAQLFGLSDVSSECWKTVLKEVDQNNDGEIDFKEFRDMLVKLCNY
Sequence of Protein kinase 7 (PK7), Plasmodium falciparum 3D7 (PF3D7_0213400) (Q7YTF7 1-343): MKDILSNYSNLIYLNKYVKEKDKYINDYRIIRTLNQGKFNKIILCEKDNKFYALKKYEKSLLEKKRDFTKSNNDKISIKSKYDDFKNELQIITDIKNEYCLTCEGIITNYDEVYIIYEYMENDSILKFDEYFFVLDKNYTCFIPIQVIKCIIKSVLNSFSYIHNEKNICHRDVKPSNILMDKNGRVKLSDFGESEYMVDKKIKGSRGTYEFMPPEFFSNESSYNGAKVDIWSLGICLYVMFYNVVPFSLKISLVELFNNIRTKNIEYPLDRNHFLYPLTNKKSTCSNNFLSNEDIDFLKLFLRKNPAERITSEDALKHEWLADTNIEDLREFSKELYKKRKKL
Sequence of L-lactate dehydrogenase (Plasmodium falciparum (isolate CDC / Honduras)) (Q27743 whole entry, looked up): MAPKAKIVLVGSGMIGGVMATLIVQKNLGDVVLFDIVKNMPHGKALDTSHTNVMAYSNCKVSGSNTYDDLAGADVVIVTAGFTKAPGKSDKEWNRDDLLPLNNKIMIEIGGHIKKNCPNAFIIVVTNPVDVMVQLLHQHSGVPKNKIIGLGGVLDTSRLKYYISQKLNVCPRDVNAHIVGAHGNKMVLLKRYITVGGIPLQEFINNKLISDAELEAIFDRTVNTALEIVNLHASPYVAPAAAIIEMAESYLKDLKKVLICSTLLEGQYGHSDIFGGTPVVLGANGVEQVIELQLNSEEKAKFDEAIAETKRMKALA

On to `CC1(C)N=C(N)N=C(N)N1OCC=Cc1ccccc1`, for which the growth inhibition is 96% (active) in assay [1] and 94% (active) in assay [4]. For the same compound, the inhibition in assay [2] is 62% (active); in assay [3], -3%. The outcome in assay [5], in assay [6], in assay [7] and in assay [8] was inactive.
As to `Cc1ccc2nc(C)cc(NN=Cc3ccccc3[N+](=O)[O-])c2c1`, the results for the growth inhibition in assay [1] and in assay [4] were 100% (active) and 102% (active), respectively. Also, the results for the inhibition in assay [2] and in assay [3] were 5% and -1%, respectively. The outcome in assay [5], in assay [6], in assay [7] and in assay [8] was inactive.
Consider `Cc1cccc2[nH]c(-c3cccc(-c4ccc(NC(=O)C(C)C(=O)NC(C)C)cc4)c3)nc12` (configuration not stated), for which the growth inhibition is 26% in assay [1] and 85% (active) in assay [4]. Further, the results for the inhibition in assay [2] and in assay [3] were 13% and -3%, respectively. The outcome in assay [5], in assay [6], in assay [7] and in assay [8] was inactive.
Take `N#Cc1ccc(NC(=NC2CCN(Cc3ccccc3)CC2)Nc2ccccc2Cl)c(O)c1`: the growth inhibition in assay [1] is 97% (active); in assay [4] it was 101% (active). Besides, the results for the inhibition in assay [2] and in assay [3] were 31% and 0%, respectively. Further, the outcome in assay [5], in assay [6], in assay [7] and in assay [8] was inactive.
`O=C(N[C@@H](Cc1ccccc1)[C@H](O)CNC1CCc2ccccc2C1)c1cc(C2CCCC2)cc(N2CCCC2=O)c1` (some centres not stated): the growth inhibition is 76% (active) in assay [1] and 99% (active) in assay [4]. Moreover, the values for the inhibition in assay [2] and in assay [3] were 23% and -4%, respectively. The outcome in assay [5], in assay [6], in assay [7] and in assay [8] was inactive.
`O=C(N[C@@H](CC1CCCCC1)C(=O)NCCN1CCCC1)c1ccc(O)c(-c2ccc(Cl)c(Cl)c2)c1`: the growth inhibition in assay [1] and in assay [4] was 99% (active) in each case. The inhibition in assay [2] was 16%; in assay [3], 2%. In addition, the outcome in assay [5], in assay [6], in assay [7] and in assay [8] was inactive.
As for `CC1(C)[C@H]2CC[C@@H](CNc3nc(NCCc4cnc[nH]4)nc(Nc4ccc5c(c4)OCO5)n3)[C@@H]1C2`, the growth inhibition is 88% (active) in assay [1] and 101% (active) in assay [4]. Besides, the figures for the inhibition in assay [2] and in assay [3] were 3% and -4%, respectively. Moreover, the result in assay [5], in assay [6], in assay [7] and in assay [8] was inactive.
In the case of `Cc1cc(NCCC(=O)Nc2ccccc2)nc(NCCc2ccc(F)cc2)n1`, the growth inhibition was 43% in assay [1] and 101% (active) in assay [4]. The inhibition was 26% in assay [2] and 2% in assay [3]. In addition, the outcome in assay [5], in assay [6], in assay [7] and in assay [8] was inactive.
For the compound `Cc1cc(NCCC(=O)NCCOc2ccccc2)nc(Nc2ccccc2)n1`, the growth inhibition in assay [1] was 55% (active); in assay [4] it was 94% (active). For the same compound, the inhibition was 26% in assay [2] and -1% in assay [3]. For the same compound, the outcome in assay [5], in assay [6], in assay [7] and in assay [8] was inactive.
Take `CCCC(CCC)n1ccc2c3c(N)nc(N)nc3ccc21`: the values for the growth inhibition in assay [1] and in assay [4] were 97% (active) and 98% (active), respectively. The results for the inhibition in assay [2] and in assay [3] were 66% (active) and -2%, respectively. For the same compound, the result in assay [5], in assay [6], in assay [7] and in assay [8] was inactive.
In the case of `COc1ccc(NC(=O)[C@H](C)Nc2cc(C)nc(NCC3CCCCC3)n2)cc1`, the growth inhibition in assay [1] was 13%; in assay [4] it was 92% (active). The inhibition in assay [2] is 12%; in assay [3], -3%. In addition, the result in assay [5], in assay [6], in assay [7] and in assay [8] was inactive.
`CCCCOc1c(CNCCCCCCNCc2ccc3ccccc3c2OCCCC)ccc2ccccc12`: the values for the growth inhibition in assay [1] and in assay [4] were 89% (active) and 96% (active), respectively. In addition, the inhibition in assay [2] was 99% (active); in assay [3], 7%. The result in assay [5], in assay [6], in assay [7] and in assay [8] was inactive.
With `CCN(CC)CCN(Cc1ccc(-c2ccc(C(F)(F)F)cc2)cc1)C(=O)Cn1c(CCc2cc(F)ccc2F)nc(=O)c2ccccc21`, the growth inhibition in assay [1] is 52% (active); in assay [4], 98% (active). Further, the inhibition in assay [2] is 42%; in assay [3], 4%. Also, the result in assay [5], in assay [6], in assay [7] and in assay [8] was inactive.
As to `Cc1ccc2nc(C)cc(NN=CC=Cc3ccccc3)c2c1`, the growth inhibition in assay [1] was 28%; in assay [4], 92% (active). Also, the inhibition in assay [2] was 0%; in assay [3] it was 4%. In addition, the result in assay [5], in assay [6], in assay [7] and in assay [8] was inactive.
Regarding `CC(=O)Nc1ccc(C(=O)N2CCN(c3ccnc4cc(Cl)ccc34)CC2)cc1`, the results for the growth inhibition in assay [1] and in assay [4] were 43% and 93% (active), respectively. Further, the inhibition in assay [2] is 2%; in assay [3] it was -5%. Moreover, the result in assay [5], in assay [6], in assay [7] and in assay [8] was inactive.
For the compound `Cc1noc(-c2ccc3c(c2)CCN(CCC2CCC(NC(=O)/C=C/c4cccc(Cl)c4)CC2)CC3)n1` (configuration not stated), the growth inhibition in assay [1] was 24%; in assay [4], 86% (active). The inhibition in assay [2] is 37%; in assay [3], 4%. For the same compound, the result in assay [5], in assay [6], in assay [7] and in assay [8] was inactive.
Consider `Cc1c[nH]c2ccc(/C=C/C(=O)NC3CCC(CCN4CCc5ccc(C#N)cc5CC4)CC3)cc12` (configuration not stated), for which the results for the growth inhibition in assay [1] and in assay [4] were 91% (active) and 101% (active), respectively. In addition, the inhibition was 9% in assay [2] and 0% in assay [3]. The result in assay [5], in assay [6], in assay [7] and in assay [8] was inactive.
On to `c1cncc(-c2cc(N3CCCCC3)nc(-c3ccncc3)n2)c1`, for which the growth inhibition was 46% in assay [1] and 99% (active) in assay [4]. Moreover, the inhibition was 18% in assay [2] and 2% in assay [3]. Further, the outcome in assay [5], in assay [6], in assay [7] and in assay [8] was inactive.
As to `Cc1ccc(F)c(OCC2CCN(c3ccc(C(=O)NC4CC4)cn3)CC2)c1`, the growth inhibition in assay [1] was 95% (active); in assay [4], 94% (active). Further, the inhibition is 4% in assay [2] and 2% in assay [3]. For the same compound, the result in assay [5], in assay [6], in assay [7] and in assay [8] was inactive.
